# About 2,600 (16%) of roughly 16,000 compounds were called active. Not shown: some 20% with an inconclusive outcome. Not all results are given here. Unmarked numbers belong to inactive results. Calls come from the whole dose curve; as a rule, active = well fitted curve in the direction sought with a large enough effect; inconclusive = small, poorly fitted or top-dose-only effect, or effect the other way; inactive = no such curve, though single readings can be large or run the other way. Peptide text beside a SMILES is read from it. * marks the point of attachment. Boc = CC(C)(C)OC(=O)*
# Target: Cytochrome P450 2D6 (Homo sapiens) (UniProt P10635)
# Sequence (P10635 whole entry, looked up): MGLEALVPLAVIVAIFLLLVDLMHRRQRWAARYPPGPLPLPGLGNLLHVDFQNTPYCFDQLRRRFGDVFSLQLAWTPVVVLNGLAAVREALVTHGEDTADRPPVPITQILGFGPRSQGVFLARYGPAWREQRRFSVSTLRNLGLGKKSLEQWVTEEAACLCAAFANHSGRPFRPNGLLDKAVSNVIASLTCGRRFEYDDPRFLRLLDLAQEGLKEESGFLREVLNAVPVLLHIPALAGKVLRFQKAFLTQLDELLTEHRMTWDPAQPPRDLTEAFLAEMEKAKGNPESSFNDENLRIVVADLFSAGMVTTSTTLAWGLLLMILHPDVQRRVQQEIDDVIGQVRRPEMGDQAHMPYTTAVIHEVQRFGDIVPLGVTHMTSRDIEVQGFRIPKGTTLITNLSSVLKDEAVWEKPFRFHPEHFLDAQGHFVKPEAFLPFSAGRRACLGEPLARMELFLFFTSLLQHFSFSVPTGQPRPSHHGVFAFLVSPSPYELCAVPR
# Assay: Cytochrome panel assay with activity outcomes
# Settings: recombinant CYP, pro-luciferin dealkylation, luminescence, p450-cyp2d6; series mostly up to 57.1 µM
# % is set by controls: 0 for no effect and ±100 for the full control effect.
SMILES,AC50,"activity, negative = inhibition"
O=C(O)c1ccccc1-c1ccccc1C(=O)Nc1ccc2c(c1)Cc1cc(F)ccc1-2,,-13.4% [at 11.4 µM]
Cc1cc(C(=O)OC2CCOC2=O)c2ccccc2n1 (stereo not drawn),inactive,
COC(=O)c1ccc(NC(=S)NC2CCCCC2)cc1,15.8 µM (active),
COCCNc1nc(-c2ccccc2C)nc2ccccc12,inactive,
COC(=O)/C=C\c1cc(O)ccc1O,inactive,
O=c1cnc2cnc(Nc3ccccc3)nc2n1C1CC1,inactive,
COc1ccccc1-c1nc(NC2CC2)c2ccccc2n1,20 µM (active),
CN(C)Cc1ccccc1-c1cc(NCc2cccs2)ncn1,2 µM (active),
Cc1cc(C)n(CC(=O)N/N=C/c2ccco2)n1,inactive,
CCc1ccc(-c2cc(C(F)(F)F)n3nc(C(=O)Nc4cnn(Cc5ccccc5C)c4)cc3n2)s1,inactive,
COc1ccc(/C(O)=C2/C(=O)C(=O)N(Cc3cccnc3)C2c2ccco2)cc1OC (stereo not drawn),inactive,
CN1CC[C@@]2(CCCN(C(=O)c3cccc(F)c3)C2)C1,inactive,
O=C(CCN1C(=O)c2cccc3cccc(c23)C1=O)N1CCN(Cc2ccc3c(c2)OCO3)CC1,14.1 µM (active),
O=C(c1coc2ccccc2c1=O)N1CCN(c2cccc(C(F)(F)F)c2)CC1,inactive,
CO/N=C(\C(=O)N[C@@H]1C(=O)N2C(C(=O)[O-])=C(C[N+]3(C)CCCC3)CS[C@@H]12)c1csc(N)n1,inactive,
CN(C)c1ncc2nc(-c3ccc(F)cc3)c(=O)n(Cc3cccs3)c2n1,inactive,
Cc1cc(C)cc(NC(=O)CCc2nc3ccccc3[nH]2)c1,inactive,
O=C(c1cc(C(F)(F)F)cc(C(F)(F)F)c1)N1CCC2(CCCN(Cc3ccncc3)C2)CC1,inactive,
CCCCCn1c(CN2CCCCC2C)nc2c1c(=O)n(C)c(=O)n2C (stereo not drawn),14.1 µM (active),
Cc1[nH]n(-c2ccccc2)c(=O)c1CCOC(=O)c1cccc(C(F)(F)F)c1,inactive,
COC(=O)C1=C(C)NC(C)=C(C(=O)OC(C)C)C1c1cccc2nonc12 (stereo not drawn),inactive,
Cc1cc(C)c(C(N)=O)c(SCC(=O)c2ccc(Cl)cc2)n1,inactive,
O=C(O)c1cc(=O)c2c(OCC(O)COc3cccc4oc(C(=O)O)cc(=O)c34)cccc2o1,inactive,
CCC(CC)C(=O)Nc1c2c(nn1-c1ccc(OC)cc1)CS(=O)(=O)C2,inactive,
O=C(Nc1cccc(F)c1)N1CC2(CCN(C(=O)c3cc(C(F)(F)F)cc(C(F)(F)F)c3)CC2)C1,inactive,
CCOC(=O)N1CCN(c2c(-c3ccccc3)c3cc(Cl)ccc3[nH]c2=O)CC1,0.355 µM (active),

SMILES,AC50,"activity, negative = inhibition"
COc1cc2c(cc1NC(=O)c1cc(-c3cccnc3)nc3ccc(C)cc13)oc1ccccc12,inactive,
O=C(O)/C=C\c1c2ccc(=O)c(O)c-2oc2c(O)c(O)ccc12,,-4.81% [at 11.4 µM]
COc1ccc(-c2nc(CSCC(=O)NCC3CCCO3)c(C)o2)cc1OC (stereo not drawn),inactive,
CC(C)NC(=O)CSc1nnc(C2CC2)n1-c1ccccc1,inactive,
CN(C)C(=O)c1ccc(-c2ccc3ncnc(N4CCNCC4)c3c2)cc1,inactive,
COc1ccc(CCNC(=O)CCCCCN2C(=O)c3ccccc3C2=O)cc1,5.01 µM (active),
COc1ccc(-c2[nH]c(-c3ccc(C(=O)O)cc3)nc2-c2ccccc2)cc1,inactive,
CCOC(=O)c1cc(CC)sc1NC(=O)c1cc(OCC)c(OCC)c(OCC)c1,inactive,
CCC(O)CNc1nc(-n2nc(C)cc2C)nc2sc3c(c12)CC(C)(C)OC3 (stereo not drawn),inactive,
N#C/C(=C/N1CCOCC1)c1ccccc1,inactive,
CSc1nc2ccc3nc(NC(=O)c4cccs4)sc3c2s1,inactive,
NCCCCCCCCCCNS(=O)(=O)c1cccc2c(Cl)cccc12,1.26 µM (active),
N#Cc1cc(-c2ccc(Cl)cc2)cnc1Sc1ccccc1,inactive,
Cc1cnc(CNc2ccnc(-c3ccccc3C)n2)cn1,inactive,
COC(=O)[C@H](C)[C@H]1C[C@]1(C)[C@H](NC(=O)OCc1ccccc1)c1ccccc1,inactive,
CCN(CC)S(=O)(=O)c1cccc2c(N(C)C)cccc12,inactive,
Nc1c(OCC(=O)O)ccc2cc(S(=O)(=O)O)ccc12,,-4.66% [at 11.4 µM]
CCNS(=O)(=O)c1ccc(NS(C)(=O)=O)cc1,inactive,
Cc1cc(NC(=O)CN2C(=O)NC(C)(c3ccc(OC(F)F)cc3)C2=O)no1 (stereo not drawn),inactive,
Cn1cccc1C(=O)N1CCC2(CC1)CN(C(c1ccccc1)c1ccccc1)C2,3.16 µM (active),
O=C(CCCN1CC=C(n2c(=O)[nH]c3ccccc32)CC1)c1ccc(F)cc1,3.16 µM (active),
CS(=O)(=O)Nc1c(O)ccc2c1CCC[C@H]2C1=NCCN1,inactive,
CCCn1nnnc1-c1cc(Cl)cc(Cl)c1,inactive,
C#CCOCCCC(=O)O,,15.7% [at 11.4 µM]
Cc1ccccc1NC(=O)c1cnc(Nc2nc3ccccc3s2)nc1C,inactive,
C=CCn1c(SCC(=O)N2CCc3ccccc3C2)nc2ccccc2c1=O,15.8 µM (active),

SMILES,AC50,"activity, negative = inhibition"
CC[C@H]1C2=C3C(CC[C@H]4C(OCc5ccc(F)cc5C(F)(F)F)OC[C@](C)([C@@H]34)N(C(=O)OC(C)(C)C)C2)C(COC(C)=O)C1COC(C)=O (stereo partly drawn),inactive,
CC(=O)N/N=C/c1cc([N+](=O)[O-])ccc1OCCOc1ccccc1,0.0562 µM (active),
O=C(NCCCN1CCN(C2CCCCC2)CC1)Nc1ccccc1C(F)(F)F,5.01 µM (active),
CNc1nc(-c2ccccc2CN(C)C)nc2ccccc12,3.98 µM (active),
O=C(c1ccc(CN2CCc3ccccc3C2)cc1)N1CCc2ccccc2C1,2 µM (active),
O=c1c(Cl)c(N2CCN(S(=O)(=O)c3ccc(F)cc3)CC2)cnn1-c1cccc(Cl)c1,inactive,
O=C(Nc1cc(-c2nc3ccccc3s2)ccc1Cl)c1ccc2c(c1)OCO2,inactive,
NC1CCN(c2cccc(Cl)n2)CC1,10 µM (active),
Cc1nn(C)c(C(=O)NNC(=S)Nc2ccc(Cl)cc2)c1[N+](=O)[O-],inactive,
c1ccc(-c2ccc(C3=Nn4c(Cn5nnc6ccccc65)nnc4SC3)cc2)cc1,inactive,
CC(C)C(NC(=O)OC(C)(C)C)C(=O)N1CCCC1C(=O)NC(Cc1ccccc1)C(N)=O (stereo not drawn) (Boc-Val-Pro-Phe-NH2; configuration not given here),inactive,
CCN(CC)c1ccc2c(Cl)cc(=O)oc2c1,12.6 µM (active),
CN1CCN(c2ncncc2-c2ccccc2Cl)CC1,12.6 µM (active),
CN1CCN(C(=O)C(C(=O)c2ccc(F)cc2)n2ccccc2=O)CC1 (stereo not drawn),inactive,
NC(N)=Nc1nc2ccc([N+](=O)[O-])cc2[nH]1,,2.98% [at 11.4 µM]
Cc1cc(C)cc(-n2nnnc2SCC(=O)Nc2nc(-c3ccc(Cl)cc3)cs2)c1,inactive,
COc1ccccc1N1CCN(CCN2C(=O)CC3(CCCC3)CC2=O)CC1,inactive,
Cc1ccccc1/C=N\NC(=O)c1csnn1,inactive,
N=C(N)c1ccccc1,inactive,
Nc1ncc(-c2ccccc2)n1CC1CCCO1 (stereo not drawn),3.55 µM (active),
CC(C)C12CN3CC(C(C)C)(CN(C1)C3c1ccco1)C2=O (stereo not drawn),inactive,
CC1=NC(C)(C)Cc2ccccc21,14.1 µM (active),
C=CCN(CC=C)C(=S)NC(=O)c1ccc(OC)c(Br)c1,0.708 µM (active),
O=C(NCCOc1nc(N2CCOCC2)nc(N2CCOCC2)n1)Nc1ccccc1,inactive,
N#Cc1cccc(-c2nc3cnc(Oc4cccc(Cl)c4)nc3n(C3CC3)c2=O)c1,inactive,
CCCCOc1ccc(C(=O)NCc2ccco2)cc1,inactive,

SMILES,AC50,"activity, negative = inhibition"
Cn1c(=O)c2c(ncn2CN2CCN(Cn3cnc4c3c(=O)n(C)c(=O)n4C)CC2)n(C)c1=O,,-3.86% [at 11.4 µM]
O=C(O)c1ccccc1OP(=O)(O)O,inactive,
COc1ccc2c(c1)c(CC(=O)N1CCOCC1)c(C)n2C(=O)c1ccc(Cl)cc1,inactive,
COc1ccccc1CN1CCCC2(CCN(C(=O)c3ccco3)CC2)C1,2.51 µM (active),
COc1cc(CN2CCCCC2)cc2cc(C(=O)O)c(=O)oc12,,4.16% [at 11.4 µM]
COc1ccc2[nH]cc(CCNc3ncnc4ccc(-c5ccccc5CN(C)C)cc34)c2c1,10 µM (active),
O=c1c(-c2cccs2)nc2cnc(Oc3ccccc3)nc2n1Cc1cccs1,inactive,
CN1CCN(c2ncc3nc(-c4ccc(Cl)cc4)c(=O)n(C4CC4)c3n2)CC1,inactive,
O=C(N[C@@H](c1ccccc1)[C@@H]1C[C@H]1C(=O)NCc1ccccn1)OCc1ccccc1,inactive,
O=C(O)c1cccnc1C(=O)O,inactive,
CCOC(=O)c1sc(NC(=O)CCCCCN2C(=O)c3cccc4cccc(c34)C2=O)nc1C,inactive,
O=C(O)C1(Nc2ccc(Cl)cc2)CCCC1,,7.94% [at 11.4 µM]
CC(=O)Nc1ccc(S(=O)(=O)N2CCN(c3nc(NC4CCCC4)c4ccccc4n3)CC2)cc1,12.6 µM (active),
NC(=S)NCCC[C@@H](N)C(=O)O,inactive,
CN(C)c1ncc2nc(-c3cc(F)cc(F)c3)c(=O)n(CCC#N)c2n1,inactive,
Cc1cc(C)cc(N(C(=O)Cc2cccs2)C(C(=O)NC2CCCCC2)c2ccccn2)c1 (stereo not drawn),inactive,
CN(C)c1ccnc(-c2cccc(NS(C)(=O)=O)c2)n1,inactive,
COc1cc(C2C(C#N)=C(N)N(Nc3ccccc3)C3=C2C(=O)CC(C)(C)C3)ccc1OCc1cccc(F)c1 (stereo not drawn),inactive,
COC(=O)[C@](C)(N)Cc1ccc(O)cc1,inactive,
Cc1ccc(OCC(=O)NNC(=O)c2cccnc2)cc1,inactive,
CCC(=O)NCCNC(=O)c1c(SC)nsc1SC,inactive,
CCOCCCn1cnc2c([nH]c3cc(OC)ccc32)c1=O,inactive,
CC12CCC(C(=O)Nc3ncc([N+](=O)[O-])s3)(OC1=O)C2(C)C (stereo not drawn),inactive,
COc1ccc(C(OCCN2CCC[C@@H](C(=O)O)C2)(c2ccc(OC)cc2)c2ccc(OC)cc2)cc1,inactive,
Cc1nc2ncnn2c(C)c1CCC(=O)NCc1ccco1,inactive,

# From PubChem BioAssay AID1851 (National Center for Advancing Translational Sciences (NCATS), 2009)
